Reference: PubChem BioAssay AID651951 (The Scripps Research Institute Molecular Screening Center, 2012)
The campaign covered roughly 2,400 compounds. About 1,100 (46%) were called active. The set was probably picked from earlier hits. These entries were drawn from the full list. Unmarked numbers belong to inactive results.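 Rule for the calls: active = inhibition above the run cutoff, the mean inhibition of all test compounds plus 3 SD (cut at about 49% in these data); inactive = the rest.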

target: Trace amine-associated receptor 1 (Homo sapiens) (UniProt Q96RJ0); experiment: TAAR1 desensitization by agonist hits, confirmation, counter-screen for TAAR1 agonist project, cell-based, fluorescence, tachyphylaxis (AID 651951); settings: CHO RD-HGA16 hTAAR1, Fluo-8 calcium, beta-PEA response inhibition; at 3 µM; active compounds read high;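 note: beta-PEA stimulus applied at its EC80; loss of beta-PEA calcium signal after compound pretreatment read as receptor desensitization; 0% = DMSO with beta-PEA at EC80 and 100% = DMSO alone without agonist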
Sequence (Q96RJ0 whole entry, looked up): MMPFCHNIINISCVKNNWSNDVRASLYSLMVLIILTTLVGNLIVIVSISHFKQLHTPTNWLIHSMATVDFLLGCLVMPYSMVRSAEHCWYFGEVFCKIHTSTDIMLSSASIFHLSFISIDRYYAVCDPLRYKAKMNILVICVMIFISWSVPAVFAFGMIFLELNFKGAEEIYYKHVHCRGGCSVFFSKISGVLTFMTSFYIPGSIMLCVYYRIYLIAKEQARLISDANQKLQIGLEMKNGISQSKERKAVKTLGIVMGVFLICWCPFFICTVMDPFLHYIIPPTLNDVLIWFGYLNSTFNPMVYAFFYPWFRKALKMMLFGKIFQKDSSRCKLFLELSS

Row | SMILES | inhibition
1 | CCCCC(=O)N/N=C/c1c(O)n(CC)c(=S)n(CC)c1=O | 88% (active)
2 | CC(Cc1ccccc1)NC=O (centres undefined) | 78.2% (active)
3 | COc1ccc(Br)cc1CNCCc1cccc(Cl)c1 | 40%
4 | NCC(O)c1ccc(O)cc1 (centres undefined) | 53.1% (active)
5 | CCC(=NCCc1ccccc1)c1c(O)n(C2CCCCC2)c(=O)[nH]c1=O | 55.8% (active)
6 | Cc1cccc(N2C(=O)NC(=O)/C(=C\c3cnn(-c4ccccc4)c3)C2=O)c1 | 54.4% (active)
7 | c1ccc(CCNC2CCCCCC2)cc1 | 91% (active)
8 | Clc1ccc2nc3c(c(-c4ccccc4)c2c1)CNCC3 | 39.3%
9 | O=C1NC(=O)N(Cc2ccco2)C(=O)/C1=C\c1ccc(-c2ccc(F)cc2)o1 | 42.5%
